Source: PubChem BioAssay (several laboratories)
HNF4A DNA FP – change in binding of human HNF4 alpha to DNA | P41235 | HNF4a-FITC DNA binding, fluorescence polarization, 1 h | activity change, % at 10 µM | 360,000 compounds, 0.3% hits | AID 1224865; in the data active = activity change above about 30%, passing the limit was not always enough
Rpn11 inh – Rpn11 (human) deubiquitinase inhibition. O00487. human 26S proteasome, Ub4-pepOG fluorescence polarization; 20S core pre-blocked with epoxomicin. inhibition, % at 20 µM. 360,000 compounds, 0.59% hits. AID 588493;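 active = inhibition at 20 µM, scaled to each plate's controls, above about 33%, limit read from the data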
Target sequence (O00487 whole entry, looked up): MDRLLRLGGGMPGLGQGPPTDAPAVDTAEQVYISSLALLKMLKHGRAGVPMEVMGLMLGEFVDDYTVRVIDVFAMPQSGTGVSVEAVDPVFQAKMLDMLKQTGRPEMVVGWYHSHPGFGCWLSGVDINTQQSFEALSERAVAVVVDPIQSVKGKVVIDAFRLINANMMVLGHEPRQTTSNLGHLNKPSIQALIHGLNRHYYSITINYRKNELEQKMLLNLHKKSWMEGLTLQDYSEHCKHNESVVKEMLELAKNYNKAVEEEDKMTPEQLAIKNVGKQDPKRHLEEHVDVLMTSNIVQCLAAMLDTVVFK
TPT1 inh – inhibitors of Candida albicans tRNA 2'-phosphotransferase TPT1 | recombinant caTPT1, FP RNA substrate dephosphorylation | inhibition, % at 5 µM | 300,000 compounds, 0.81% hits | AID 1962;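 active = inhibition above the mean of all tested compounds plus 3 SD, set per screening campaign, cut at about 24% in these data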;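 note: plate controls were DMSO alone for no effect and ferristatin control at 100 nM for full effect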
Myeloid diff MLP – compounds promoting myeloid differentiation. ER-HoxA9 myeloid progenitors, lysozyme-GFP differentiation, flow cytometry. calls only at 10 µM. 360,000 compounds, 1% hits;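 active = normalized GFP-positive differentiation at or above the plate's own cutoff, the solvent-only control mean plus 3 SD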;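 note: cells exposed to compound for four days before flow analysis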
Rpn11 inh conf – Rpn11 inhibition confirmation, single concentration; shares compounds with Rpn11 inh; purified human 26S proteasome, Ub4-pepOG fluorescence polarization; proteasome pretreated with epoxomicin; inhibition, % at 20 µM; 1,900 compounds, 29% hits
MMP-2 inh – MMP-2 (human) inhibition counter-screen. 1,900 compounds, 4% hits. shares compounds with Rpn11 inh. inhibition, % at 20 µM. AID 602330. recombinant MMP-2, FRET peptide cleavage fluorescence;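 note: human MMP-2 activated beforehand with APMA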
Thrombin inh – thrombin (bovine) inhibition counter-screen; shares compounds with Rpn11 inh; bovine thrombin cleavage of Ub4-pepOG, fluorescence polarization; inhibition, % at 20 µM; 1,900 compounds, 13% hits; AID 602333;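 active = mean inhibition at least 40% at 20 µM, or signal 3 deviations below plate average, so some actives read negative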;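 note: plate controls were thrombin with DMSO for no effect and buffer wells lacking thrombin for full effect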
* hit, by the source's call; i = inactive; ? = inconclusive; nt = not tested or not shown; ! = repeats disagree. Only some compounds are listed: those with a hit (about 2.1% of all), similar ones and a draw of the others. Cut-off read from the data, not from the text of the source, unless noted: active = inhibition above about 40%; inactive = the rest.

SMILES	HNF4A DNA FP	Rpn11 inh	TPT1 inh	Myeloid diff MLP	Rpn11 inh conf	MMP-2 inh	Thrombin inh
[O-][n+]1cccc2c(Br)cc(Br)c(O)c21	-3	53*	1	i	-20	-8	-7
CCN(CC)c1ccc(N)cc1	47*	98*	nt	i	42*	-8	26
O=C(CN1CCN(c2nc(-c3ccc(Cl)cc3)cs2)CC1)NCc1ccco1	7	51*	21	i	44*	78*	23
C/C(N)=C(/C#N)C(=O)COC(=O)Cc1coc2ccc3ccccc3c12	8	9	3	i	nt	nt	nt
Cc1noc(C)c1NC(=O)N(C)C[C@H]1Oc2ccc(NS(=O)(=O)c3ccc(F)cc3)cc2C(=O)N([C@H](C)CO)C[C@@H]1C	7	60*	nt	i	-4	-7	5
CC(OC(=O)c1c2c(nc3ccccc13)/C(=C\c1ccc3c(c1)OCO3)CCC2)C(=O)Nc1ccc(S(N)(=O)=O)cc1 (stereo not given)	-90	-211	nt	i	nt	nt	nt
COc1ccc(CNC(=O)c2cncc(Br)c2)cc1	-4	-8	-1	i	nt	nt	nt
CCc1cccc(NS(=O)(=O)c2c(C)nc3sc(CC)nn3c2=O)c1	-6	3	2	i	nt	nt	nt
CC1(C)NC(=O)N(CC(O)COc2ccccc2C(=O)N2CCCCC2)C1=O (stereo not given)	1	-5	-1	i	nt	nt	nt
Cc1cc(N2CCN(c3ccc([N+](=O)[O-])c4cccnc34)CC2)c2ccccc2n1	138	45*	4	?	48*	-64	-18
O=C(CCC1CCCC1)NNC(=O)c1ccccc1O	-1	-2	4	i	nt	nt	nt
CCCCC(=O)NCCc1cc2c(OC)ccc(OC)c2[nH]c1=O	-2	3	10	i	nt	nt	nt
CCN1C(=O)c2cccc3c(NC(=O)c4ccc(S(=O)(=O)N(C)C)cc4)ccc1c23	2	8	10	i	nt	nt	nt
CCOc1cc(C(=O)Nc2cccc(OCC(=O)N3CCOCC3)c2)cc(OCC)c1OCC	1	2	0	i	nt	nt	nt
CC(C)(C)OC(=O)C[C@H]1C/C=C\C[C@H](CC(=O)N[C@H](CO)Cc2ccccc2)C(=O)N[C@H](Cc2ccccc2)COC1=O	7	5	nt	i	nt	nt	nt
COc1ccc(NC(=O)C2CCN(S(=O)(=O)c3ccc4c(c3)NC(=O)C(C)S4)CC2)cc1 (stereo not given)	-1	8	1	i	nt	nt	nt
COc1ccc(NC(=O)c2ccc(C)cc2Cl)c([N+](=O)[O-])c1	-5	48*	2	i	-6	-26	-8
Cc1nc(N)sc1-c1csc(Nc2ccc(S(N)(=O)=O)cc2)n1	10	41*	nt	i	24	22	-4
O=C(O)CN1C(=O)/C(=C\c2cc(Br)ccc2OCc2ccc(Cl)cc2Cl)SC1=S	-22	80*	-3	i	13	11	79*
COc1ccc(-c2cc(C(=O)NCc3ccc(C(F)(F)F)cc3)[nH]n2)c(C)c1	1	0	nt	i	nt	nt	nt
COc1ccc(CNC[C@H]2O[C@@H](n3cnc4c(N)ncnc43)[C@H](O)[C@@H]2O)cc1OC	-3	0	nt	i	nt	nt	nt
c1ccc(-n2nnnc2Sc2ncnc3sc4c(c23)CCCC4)cc1	2	47*	-4	i	7	-18	1
CCN1/C(=C\C=C2\C(=O)N(c3ccccc3)C(=S)N2C)Sc2ccccc21	8	48*	nt	nt	-2	0	-5
Cc1ccn2c(NC3CCCC3)c(-c3ccncc3)nc2c1	-1	-1	-2	i	nt	nt	nt
Cc1cccc2c(=O)n(C(=O)c3ccccc3)c(N)nc12	1	0	nt	i	nt	nt	nt
SMILES	HNF4A DNA FP	Rpn11 inh	TPT1 inh	Myeloid diff MLP	Rpn11 inh conf	MMP-2 inh	Thrombin inh
COc1cc(/C=N/NC(=O)c2cc3ccccc3cc2O)ccc1OCCN1CCCCC1	13	64*	19	i	27	-5	-3
COc1ccc2c(c1)Cc1sc(NC(=O)c3ccco3)nc1-2	1	152*	-4	i	-5	-31	-9
CN(CC(=O)Nc1ccccc1C(F)(F)F)C(=O)CSCc1ccccc1	-3	-5	3	i	nt	nt	nt
O=C(O)c1cn(C2CC2)c2cc(N3CCN(S(=O)(=O)c4ccc5c(c4)OCCO5)CC3)c(F)cc2c1=O	3	102*	1	i	16	-10	14
CCn1c(=S)[nH]c2cc(C(=O)O)ccc21	nt	nt	-3	nt	nt	nt	nt
C/C(=N\NC(=O)C(=O)Nc1ccc(C)c(Cl)c1)c1ccncc1	-2	90*	1	i	1	-36	-41
CCN(CC)c1cc(C(F)(F)F)nc(-c2ccccn2)n1	4	144*	2	i	-11	-12	-21
O=C(CCCN1C(=O)/C(=C/c2ccco2)SC1=S)Nc1ccccc1C(=O)O	-56	68*	3	i	4	38	-1
Cc1cccc(C)c1NC(=O)c1cccc(N2C(=O)C3CCC(C)CC3C2=O)c1 (stereo not given)	-4	-17	-1	i	nt	nt	nt
CCCC(C)C(=O)OCC(=O)NCc1ccc(OC)c(OC)c1 (stereo not given)	-3	2	0	i	nt	nt	nt
O=C(CN1CCCC1)Nc1nc(-c2ccc(Cl)cc2)cs1	-7	8	nt	i	nt	nt	nt
Cc1cccc(NC(=O)C2CCCN(S(=O)(=O)c3cccc4nonc34)C2)c1 (stereo not given)	7	10	9	i	nt	nt	nt
CC(C)OC(=O)c1cc(C(=O)c2cc(Br)ccc2O)coc1=N	7	20	5	i	nt	nt	nt
CCCC[C@@H]1CNC(=O)C(=O)N1CCCC	1	nt	nt	i	nt	nt	nt
CCOC(=O)c1[nH]c2ccccc2c1NC(=O)Nc1ccc(OC)cc1	3	137*	-3	i	-17	-40	-12
N#C/C(=C\c1ccco1)C(=O)Nc1cccc2ncccc12	-1	-7	-2	i	nt	nt	nt
Cc1ccc(C(=O)C[n+]2ccc(-c3nnc4n3CCC4)cc2)cc1	0	-1	2	i	nt	nt	nt
CCCC(C)C(=O)Nc1ccc(Cl)cn1 (stereo not given)	2	33*	-2	i	-4	-53	-6
COc1ccc(CNC(=O)C2=CC(c3ccc(C)cc3)=NS(=O)(=O)N2C)cc1	0	-2	-3	i	nt	nt	nt
COc1ccc(-n2cc(C#N)c(=O)[nH]c2=O)cc1	-1	2	3	i	nt	nt	nt
O=C(O[C@H]1[C@H](Oc2ccccc2COC(=O)C2(O)C=CCCC2=O)O[C@H](CO)[C@@H](O)[C@@H]1O)c1ccccc1 (stereo not given in full)	nt	nt	5	nt	nt	nt	nt
O=c1[nH]c(=O)n(CCc2ccc(F)cc2)c(O)c1C=NCc1ccc2c(c1)OCO2	4	90*	-1	i	17	-25	-14
CCc1ccc(OCC(=O)NNC(=O)CSc2ncnc3sc(C)c(C)c23)cc1	-10	60*	-1	i	-12	-31	-24
